{"source": "PubChem BioAssay AID504339", "about": "(National Center for Advancing Translational Sciences (NCATS), 2011)", "note": "Screen size: about 390,000 compounds; about 17,000 (4.4%) were called active. Another 8% or so got no clear call; they are omitted. The call rests on the fitted dose curve; in most records, active means well fitted inhibition curve with a large enough effect; inconclusive means small, poorly fitted or top-dose-only effect; inactive means no such curve, though single readings can be large or run the other way. The full list was thinned out, with actives kept by preference. On the % scale 0 is the no-effect control and ±100 the full control effect; potency means the concentration at half of the fitted maximal effect.", "data": [{"target": "Lysine-specific demethylase 4A (Homo sapiens) (UniProt O75164)", "sequence (O75164 whole entry, looked up, the tested form may be a part)": "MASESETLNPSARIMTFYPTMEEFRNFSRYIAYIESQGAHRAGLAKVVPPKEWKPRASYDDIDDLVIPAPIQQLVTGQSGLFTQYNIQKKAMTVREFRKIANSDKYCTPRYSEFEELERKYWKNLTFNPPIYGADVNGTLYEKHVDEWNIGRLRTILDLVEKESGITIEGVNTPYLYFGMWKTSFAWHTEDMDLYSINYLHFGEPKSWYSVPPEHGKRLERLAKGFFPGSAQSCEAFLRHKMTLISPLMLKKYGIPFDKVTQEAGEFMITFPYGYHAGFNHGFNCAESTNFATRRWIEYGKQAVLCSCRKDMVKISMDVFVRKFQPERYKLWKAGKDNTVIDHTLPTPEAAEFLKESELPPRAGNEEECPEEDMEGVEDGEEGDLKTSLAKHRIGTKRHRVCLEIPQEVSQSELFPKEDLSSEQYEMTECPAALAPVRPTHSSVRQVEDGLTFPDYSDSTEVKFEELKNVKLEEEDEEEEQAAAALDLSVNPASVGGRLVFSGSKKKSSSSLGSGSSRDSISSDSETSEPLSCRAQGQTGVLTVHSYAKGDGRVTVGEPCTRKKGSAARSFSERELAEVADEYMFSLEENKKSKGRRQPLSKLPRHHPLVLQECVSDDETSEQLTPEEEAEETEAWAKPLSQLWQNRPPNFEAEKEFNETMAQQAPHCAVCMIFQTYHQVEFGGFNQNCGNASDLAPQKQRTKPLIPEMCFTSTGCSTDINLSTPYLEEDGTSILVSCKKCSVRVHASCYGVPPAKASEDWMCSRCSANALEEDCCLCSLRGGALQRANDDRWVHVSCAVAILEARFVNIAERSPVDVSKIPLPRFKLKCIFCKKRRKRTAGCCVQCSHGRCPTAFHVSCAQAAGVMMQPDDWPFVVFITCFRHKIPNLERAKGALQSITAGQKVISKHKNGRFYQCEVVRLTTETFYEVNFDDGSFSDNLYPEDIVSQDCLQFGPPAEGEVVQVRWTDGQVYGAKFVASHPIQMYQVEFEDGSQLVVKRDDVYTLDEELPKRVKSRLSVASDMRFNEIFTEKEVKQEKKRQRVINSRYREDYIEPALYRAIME", "assay": "qHTS Assay for Inhibitors of JMJD2A-Tudor Domain; further: nearly all actives have a fitted effect of over 50% in size", "conditions": "AlphaScreen JMJD2A-Tudor / H3K4me3 peptide binding; series mostly up to 114 µM; activity change, negative = inhibition: at the top concentration", "values": [{"smiles": "CCOC(=O)CN1C(C(=O)c2ccccc2)=C(OC(=O)C(C)(C)C)c2ccccc2S1(=O)=O", "activity change, negative = inhibition": "-18.2% (inactive)"}, {"smiles": "CCOC(=O)c1ccc(NC(=O)Cn2cc(S(=O)(=O)Cc3ccccc3F)c3ccccc32)cc1", "activity change, negative = inhibition": "-14.9% (inactive)"}, {"smiles": "O=c1cc(CSc2ncn[nH]2)[nH]c2ccc(F)cc12", "activity change, negative = inhibition": "0.649% (inactive)"}, {"smiles": "COc1ccc(CCNC(=O)c2ccc(-n3c(C)cc4c3CCCC4)cc2)cc1OC", "activity change, negative = inhibition": "-22.1% (inactive)"}, {"smiles": "CCN(CC)C(=O)CSc1nc2ccsc2c(=O)n1Cc1ccccc1Cl", "activity change, negative = inhibition": "-10% (inactive)"}, {"smiles": "COc1cc(/C=C2\\C(=N)N3N=C(CC(=O)N4CCOCC4)SC3=NC2=O)cc(OC)c1OC", "activity change, negative = inhibition": "-13% (inactive)"}, {"smiles": "CCOc1cc(C2C(C(=O)OC)=C(C)NC3=C2C(=O)c2ccccc23)ccc1O", "note": "(stereo unspecified)", "Potency": "50.1 µM (active)"}, {"smiles": "CCOc1ccc(NC(=O)CCC(=O)N2CC(C)Oc3ccc(C)cc32)cc1", "note": "(stereo unspecified)", "activity change, negative = inhibition": "-2.32% (inactive)"}, {"smiles": "CCCC(=O)Nc1cc2nn(-c3ccccc3)nc2cc1C", "activity change, negative = inhibition": "1.96% (inactive)"}, {"smiles": "COc1ccc(C2=NC(c3ccncc3)=Nc3ccc(Br)cc3N2)cc1", "Potency": "44.7 µM (active)"}, {"smiles": "Cc1cc(NC(=O)Nc2ccccc2[N+](=O)[O-])no1", "Potency": "22.4 µM (active)"}, {"smiles": "Cc1nnc(N2CCC(C(=O)Nc3ccc(F)cc3)CC2)c2nn(-c3ccc(Cl)cc3)c(C)c12", "activity change, negative = inhibition": "5.17% (inactive)"}, {"smiles": "CCOc1ccc(OCC)c(NC(=O)c2cc(C)nc3c2c(C)nn3-c2cccc(Cl)c2C)c1", "activity change, negative = inhibition": "2.27% (inactive)"}, {"smiles": "COc1ccc(-c2cc(=O)c3c(O)cc(O[C@@H]4O[C@H](CO[C@@H]5O[C@@H](C)[C@H](O)[C@@H](O)[C@H]5O)[C@@H](O)[C@H](O)[C@H]4O)cc3o2)cc1O", "Potency": "20 µM (active)"}, {"smiles": "CC(=O)c1ccc(NC(c2ccc(F)cc2)c2nnc(-c3ccccc3)o2)cc1", "note": "(stereo unspecified)", "activity change, negative = inhibition": "-1% (inactive)"}, {"smiles": "Cc1cc(C(=O)OCC(=O)Nc2nnc(C(C)C)s2)c2ccccc2n1", "activity change, negative = inhibition": "-14.8% (inactive)"}, {"smiles": "COc1ccccc1C(=O)N/C(=C/c1ccc2c(c1)OCO2)C(=O)Nc1cccc(C(=O)O)c1", "activity change, negative = inhibition": "-8.7% (inactive)"}, {"smiles": "Cc1ccc(CNCc2ccc3c(c2)OCO3)c(C)c1", "Potency": "39.8 µM (active)"}, {"smiles": "Cc1[nH]c(N)nc(=S)c1CCCNc1ccccc1", "Potency": "50.1 µM (active)"}, {"smiles": "Brc1ccc2c(c1)NC(c1cccnc1)=NC(c1ccccc1)=N2", "activity change, negative = inhibition": "-22.3% (inactive)"}, {"smiles": "O=c1[nH]c2cc(Br)ccc2n2cccc12", "activity change, negative = inhibition": "0.336% (inactive)"}, {"smiles": "COc1ccc(-c2nn3c(=O)cc(CN4CCN(C(=O)c5ccc(OC)c(OC)c5)CC4)nc3s2)cc1", "activity change, negative = inhibition": "-11.7% (inactive)"}, {"smiles": "COc1ccc(CNC(=O)c2ccc3c(c2)nc2n3CCOC2)c(OC)c1", "activity change, negative = inhibition": "-9.74% (inactive)"}, {"smiles": "O=C(C1CCC1)N1CCN(c2ccccc2)CC1", "activity change, negative = inhibition": "3.47% (inactive)"}, {"smiles": "NS(=O)(=O)c1ccc2nc(NC(=O)COc3ccccc3)sc2c1", "activity change, negative = inhibition": "-23.4% (inactive)"}, {"smiles": "Cc1ccc(/C=N\\n2c(-c3ccccc3)n[nH]c2=S)s1", "Potency": "50.1 µM (active)"}, {"smiles": "O=C(NCc1ccc2c(c1)CCN2C(=O)c1ccccc1)Nc1cc(F)ccc1F", "activity change, negative = inhibition": "-25.3% (inactive)"}, {"smiles": "CNCC(O)CN1CCN(c2ccccc2OC)CC1", "note": "(stereo unspecified)", "activity change, negative = inhibition": "-8.45% (inactive)"}, {"smiles": "COc1ccc(Nc2ccc3ccccc3c2)cc1", "Potency": "56.2 µM (active)"}, {"smiles": "CSC1=N/C(=C\\C=C\\c2cccs2)C(=O)S1", "Potency": "12.6 µM (active)"}, {"smiles": "O=C(CN1c2ccccc2S(=O)(=O)c2ccccc21)Nc1cccc(C(F)(F)F)c1", "activity change, negative = inhibition": "-25.7% (inactive)"}, {"smiles": "COc1ccc(-c2nc(CN3CCC(C(=O)NCCN(CC(C)C)CC(C)C)CC3)c(C)o2)cc1OC", "activity change, negative = inhibition": "-9.76% (inactive)"}, {"smiles": "CCc1ccc(NC(=O)CCCc2nnc3n(CCCOC)c(=O)c4sccc4n23)cc1", "activity change, negative = inhibition": "-16.5% (inactive)"}, {"smiles": "CCN(CC)CCNC(=O)Cn1ncc2c3ccccc3n(Cc3ccccc3C)c2c1=O", "activity change, negative = inhibition": "-29.5% (inactive)"}, {"smiles": "Cc1cc2c(s1)c1cnn(Cc3cc(F)c(Cl)cc3Cl)c(=O)c1n2C", "activity change, negative = inhibition": "6.85% (inactive)"}, {"smiles": "COc1cc(C(=O)NCC(c2ccc(Cl)cc2)N2CCOCC2)cc(OC)c1OC", "note": "(stereo unspecified)", "activity change, negative = inhibition": "1.32% (inactive)"}, {"smiles": "O=C(COc1ccccc1F)OCc1cc(=O)n2nc(C3CCCCC3)sc2n1", "activity change, negative = inhibition": "-14.3% (inactive)"}, {"smiles": "CCCSc1nc2sc3c(c2c(=O)n1-c1cccc(Br)c1)CC(C)(C)OC3", "activity change, negative = inhibition": "-6.23% (inactive)"}, {"smiles": "COc1cc(C(=O)NCCS(=O)(=O)N2CCN(c3ccccc3)CC2)cc(OC)c1OC", "activity change, negative = inhibition": "-0.639% (inactive)"}, {"smiles": "COc1cc(/C=C/C(=O)OCC(=O)c2ccccc2)cc(OC)c1OC", "activity change, negative = inhibition": "-8.47% (inactive)"}, {"smiles": "CCOC(=O)C1CCN(C(=O)Nc2ccc(Cl)cc2)CC1", "activity change, negative = inhibition": "-12.3% (inactive)"}, {"smiles": "O=C(CCc1cn(Cc2ccc(F)cc2)c2ccccc12)NC1CCCCC1", "activity change, negative = inhibition": "-12.8% (inactive)"}, {"smiles": "CCN1/C(=C/c2ccc3ccc(C)cc3[n+]2CC)Sc2ccccc21", "Potency": "89.1 µM (active)"}, {"smiles": "COc1ccc(C(=O)COC(=O)CCCC(=O)Nc2cc(C(F)(F)F)ccc2Cl)cc1", "activity change, negative = inhibition": "17% (inactive)"}, {"smiles": "Cc1cccc(NC(=O)Cn2c(C(F)(F)F)nc3ccccc32)c1C", "activity change, negative = inhibition": "-12.8% (inactive)"}, {"smiles": "CC(C)OP(=O)(OC(C)C)C(Nc1ccccc1)c1cccc([N+](=O)[O-])c1", "note": "(stereo unspecified)", "activity change, negative = inhibition": "-30.1% (inactive)"}]}]}
